# Screening results: PubChem BioAssay, several laboratories
# GDH-TPI inh = inhibits GDH-TPI coupling enzymes, artifact for Mtb FBA screen. inhibition, % at 4.8 µM. AID 588335. GDH-TPI coupled enzyme counterscreen, NADH absorbance. 360,000 tested, 1.2% active; in the data active = inhibition above about 30%;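 note: 0% = DMSO wells and 100% = wells lacking the enzyme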
# Mtb hypoxia rep = Mtb hypoxia fluorescent reporter inhibition. M. tuberculosis hypoxia-regulated fluorescent reporter, fluorescence. fluorescence inhibition, % (no concentration beside the values). 300,000 tested, 0.1% active. AID 1159583; in the data active = fluorescence inhibition mostly above about 23%, no sharp cut-off; inactive = mostly below about 17%
# Mtb BioA inh = inhibitors of Mycobacterium tuberculosis BioA enzyme; inhibition, % at 9.99 µM; purified M. tuberculosis BioA enzyme, plate reader; AID 602481; 360,000 tested, 0.096% active; in the data active = inhibition above about 40%; inconclusive = no clear call, values can overlap the other calls
# FadD28 FP inh = inhibitors of Mycobacterium tuberculosis FadD28 bisubstrate binding. FadD28 bisubstrate probe binding, fluorescence polarization. inhibition, % at 12.5 µM. 360,000 tested, 0.22% active. AID 588549; in the data active = inhibition above about 8.5%, passing the limit was not always enough; inconclusive = no clear call, values can overlap the other calls
# Mtb FBA inh = Mtb fructose-bisphosphate aldolase inhibition; 360,000 tested, 2.3% active; purified M. tuberculosis FBA, fluorescence read-out; inhibition, % at 1 µM; AID 588726; in the data active = inhibition above about 27%;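 note: 0% = vehicle and 100% = reference inhibitor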
# Target sequence (P9WQA3 whole entry, looked up): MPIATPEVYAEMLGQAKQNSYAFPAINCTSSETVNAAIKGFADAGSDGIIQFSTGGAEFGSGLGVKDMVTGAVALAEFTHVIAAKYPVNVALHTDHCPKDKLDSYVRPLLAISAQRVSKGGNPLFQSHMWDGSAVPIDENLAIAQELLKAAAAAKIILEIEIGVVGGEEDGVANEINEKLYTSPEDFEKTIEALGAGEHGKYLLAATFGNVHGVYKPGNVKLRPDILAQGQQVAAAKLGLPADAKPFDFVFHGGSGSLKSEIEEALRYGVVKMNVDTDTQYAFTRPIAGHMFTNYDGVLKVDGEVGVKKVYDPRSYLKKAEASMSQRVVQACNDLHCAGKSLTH
# Active calls of the source: *; ? = inconclusive; · = not tested or not shown; + = active, no number. Shown are actives, neighbours in structure and some others; about 2.9% of the full set was active somewhere.
SMILES,GDH-TPI inh,Mtb hypoxia rep,Mtb BioA inh,FadD28 FP inh,Mtb FBA inh
COc1ccc(-c2c(C#N)c(N)nc3c2CCCCCC3)cc1OC,6.4,19.2,1.1,1.5,-4.9
CC(=O)c1ccc(NN=C(C(N)=O)C2=NC(C)(C)Cc3ccccc32)cc1,·,1.8,·,·,·
CO[C@H]1CN(C)C(=O)c2cc(NC(C)=O)ccc2OC[C@H](C)N(Cc2ccccn2)C[C@H]1C,·,·,0.1,·,·
COc1ccc(C(C)=NN2CCCCC2)c(O)c1,·,7.1,·,·,·
CCCc1c(O)c2ccccc2n(-c2ccccc2)c1=O,13.8,·,-3.5,-0.2,44.7*
O=C(OCC#CCSc1nnc(-c2cccc3ccccc23)o1)c1cc2ccccc2o1,-9.0,48.0*,-2.6,-4.0,-0.2
N/C(=N\NC(=O)c1cccs1)c1cc2ccccc2oc1=O,42.0*,·,4.8,-1.0,2.9
COc1ccc(CNC(=O)Nc2cccc(C(F)(F)F)c2)cc1OC,4.3,1.0,·,-3.2,2.5
COc1ccc(C2CC(=O)C3=C(C2)Nc2ncnn2C3c2ccccc2)cc1 (stereo not drawn),6.8,·,0.5,-9.3,5.0
Cn1c(=O)c(NCCc2ccccc2)c2c3c(cccc31)C(=O)c1ccccc1-2,11.2,-32.0,-74.0,93.0*,-7.2
Cc1ccc(OCc2ccc(C(=O)Nc3cc(C)on3)o2)c([N+](=O)[O-])c1,22.0,-1.6,-1.2,0.3,6.2
Cc1ccccc1-c1ccc2c(c1)O[C@@H](CN(C)C(=O)c1ccccn1)[C@@H](C)CN([C@@H](C)CO)S2(=O)=O,·,·,-1.2,·,·
N#Cc1nc(-c2ccco2)oc1N1CCC(C(N)=O)CC1,10.0,-4.3,1.2,-3.0,123.7*
O=C(C1=CC(c2csc3ccccc23)CC(OCc2ccc(CO)cc2)O1)N1CCN(Cc2ccccc2)CC1 (stereo not drawn),·,2.0,·,·,·
COc1ccc(NS(=O)(=O)c2cccc(C(=O)NN=Cc3cc(Br)c(O)c(Br)c3)c2)cc1,41.0*,7.5,-1.0,1.9,0.4
CCOc1ccc(CCN2C(=S)N([C@@H](CC(C)C)CN3CCCC3CN3C(=S)NC[C@@H]3Cc3ccc(O)cc3)C[C@@H]2Cc2ccccc2)cc1 (stereo partly drawn),37.5*,·,-1.6,-3.4,4.7
COc1cccc(C2C3=C(CC(C)(C)CC3=O)Nc3cc4c(cc32)OCO4)c1 (stereo not drawn),24.8,·,0.1,3.6,14.6
CCOC(=O)c1c(-c2ccccc2)oc2ccc(OCC(=O)O)cc12,-1.3,4.3,·,-5.7,161.2*
COCCCNc1nc2nonc2nc1N(C)CC1CCCN1C (stereo not drawn),36.1*,3.1,·,-0.9,1.3
O=C(O)CCCN1C(=O)/C(=C/c2ccc(-c3nc4ccccc4s3)o2)SC1=S,7.6,8.3,-0.8,8.6*,-2.7
O=[N+]([O-])c1ccc(NN=Cc2cc(Br)ccc2O)nc1,5.3,37.3*,-3.0,-3.5,-7.0
COc1ccccc1N1C(=O)c2ccccc2NC1c1ccncc1 (stereo not drawn),1.1,·,14.6,-5.5,6.6
O=C(NCC[C@@H]1CC[C@H](NC(=O)C2CCOCC2)[C@H](CO)O1)c1cc(Cl)cc(Cl)c1,·,·,-0.7,·,·
CC1(C)NC(=O)N(CC(O)COc2ccc(-c3ccc(C#N)cc3)cc2)C1=O (stereo not drawn),-1.0,0.0,-1.4,0.0,68.7*
Cc1ccc(C(O)c2ncc(-c3ccc4ccccc4c3)[nH]2)c(C)c1 (stereo not drawn),3.5,·,0.2,-2.0,16.5
SMILES,GDH-TPI inh,Mtb hypoxia rep,Mtb BioA inh,FadD28 FP inh,Mtb FBA inh
CC(=NNC(=O)c1ccc(N(C)C)cc1)c1ccc(C)c(C)c1,·,0.5,·,·,·
CCn1cc(/C=C(\NC(=O)c2ccccc2F)C(=O)NCCN2CCOCC2)c2ccccc21,32.8*,11.1,-1.4,-3.2,-6.0
CN(C)Cc1c(O)c(Cl)cc2c3c(c(=O)oc12)CCCC3,18.5,4.0,3.4,2.1,+
O=C(Nc1cccc(-c2cn3cccnc3n2)c1)c1ccco1,23.8,-20.3,5.8,-2.3,+
CCn1c(=NC(=O)c2cccc(N3C(=O)CCC3=O)c2)sc2c(C)ccc(OC)c21,38.3*,2.5,-2.3,-2.9,6.5
COC(=O)/C=c1/s/c(=C(/C#N)C(=O)N2CCOCC2)n(-c2ccccc2)c1=O,39.9*,·,-1.7,-0.6,2.5
C=CCNc1oc(-c2cccs2)nc1C#N,28.2,2.2,1.3,-1.2,+
O=c1oc2c(CN3CCOCC3)c(O)c(Cl)cc2c2c1CCC2,15.6,·,-0.3,-0.9,·
CCOC(=O)C1=CCC2c3c(c4ccccc4n3C)C(=O)C1N2S(=O)(=O)c1ccc(C)cc1 (stereo not drawn),·,-3.5,·,·,·
Cc1cccc(Cn2c(C(C)O)nc3ccccc32)c1 (stereo not drawn),2.5,6.0,-0.1,-0.7,0.1
COC(=O)Cc1[nH]n(-c2ccccc2)c(=O)c1C=Nc1ccc(C)cc1,40.0*,2.7,-2.0,-0.8,2.6
Oc1ccc(/C=N/NC(=S)NC2CC3CCC2C3)cc1 (stereo not drawn),60.5*,·,0.0,-0.1,-0.8
N#Cc1nc(-c2ccccc2)oc1N1CCC(C(N)=O)CC1,15.2,4.4,3.1,0.4,+
CCOC(=O)NN=Cc1ccccc1OCc1ccc(Cl)cc1,·,-8.8,·,·,·
O=[N+]([O-])c1cccc(NN=Nc2ccccc2)c1,16.4,4.0,1.3,0.0,-0.7
CCN(CC)Cc1c[nH]c2c(C(=O)OC)cccc12,19.7,6.0,-2.6,-1.9,67.0*
CC(C)c1nn2c(N)c(/C=C3\C=Nc4ccccc43)c(=O)nc2s1,11.8,-12.9,-2.9,-1.1,0.7
CC(=O)N(C)C[C@@H]1Oc2cc(C#CC(C)(C)O)ccc2S(=O)(=O)N([C@@H](C)CO)C[C@H]1C,·,·,-2.6,·,·
Cc1ccc(Cl)cc1-c1ccc(C=Nc2ccc(N3CCOCC3)cc2)o1,33.2*,-1.0,·,-1.7,1.0
CC1CCCC(C)N1CCCNC(=O)c1cc2c(s1)-c1ccccc1OC2 (stereo not drawn),24.8,·,-0.8,-7.6,+
Nc1nc2nn(-c3ccccc3)nc2c(=O)[nH]1,14.3,-1.2,-1.0,·,199.2*
OC[C@H]1[C@H](c2ccc(C#Cc3ccccc3)cc2)[C@@H]2CN(Cc3cncnc3)CCCCN12,·,·,-0.2,·,·
CC1CCC(NC(=O)c2cc(C3CC3)nn2-c2ccccc2)CC1 (stereo not drawn),7.5,-7.3,-2.0,-1.1,+
COc1ccc(OCC(=O)NN=Cc2ccco2)cc1,·,13.2,·,·,·
Cc1noc(C)c1NC(=O)N(C)C[C@@H]1OCCCC[C@H](C)Oc2ccc(NS(C)(=O)=O)cc2C(=O)N([C@@H](C)CO)C[C@H]1C,·,·,-2.2,·,·
CS(=O)(=O)NN1C(=O)c2ccccc2NC1c1cccs1 (stereo not drawn),12.7,-2.6,·,-1.2,22.9
O=C(O)c1ccc(N=c2oc3cc(O)ccc3cc2C(=O)NCc2ccccc2)cc1,13.3,9.5,·,?,+
